The full data set covers some 7,900 targets. This sample favours those with a hit. About 0.6% of all pairs of compound and target were hits.
compound: Cc1ccc(NC(=O)c2ccc(CN3CC[C@H](N(C)C)C3)c(C(F)(F)F)c2)cc1Nc1nccc(-c2cncnc2)n1 [bafetinib]; assay: log2 fold change, soluble protein after heating vs DMSO (PISA); higher = thermal stabilisation; K562 cells, 10 uM, 30 min; active = over 0.2 and 3.5 SD of the protein, either way, in both replicates (recomputed)
Procedure, shortened: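 Quantification of soluble protein used TMTpro 16plex LC-MS/MS, with channel sums equalised. Samples were the supernatant after 21,000xg for 90 min of pooled aliquots from K562 cells (2×10^6 cells/mL) treated with 10 μM compound for 30 min, heated for 3 min over 48°C-58°C, and extracted in PBS with 0.5% NP-40 at 4°C. Values, from duplicates, describe thermal stability against control samples on a log2 fold-change scale.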

Sequence of UniProt O95169 (O95169 whole entry, looked up): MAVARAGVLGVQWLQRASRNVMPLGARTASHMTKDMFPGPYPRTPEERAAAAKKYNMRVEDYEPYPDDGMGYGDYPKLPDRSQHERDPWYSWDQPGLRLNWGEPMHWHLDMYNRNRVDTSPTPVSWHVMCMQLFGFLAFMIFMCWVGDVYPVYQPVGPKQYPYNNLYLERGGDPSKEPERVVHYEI
Sequence of UniProt P56556 (P56556 whole entry, looked up): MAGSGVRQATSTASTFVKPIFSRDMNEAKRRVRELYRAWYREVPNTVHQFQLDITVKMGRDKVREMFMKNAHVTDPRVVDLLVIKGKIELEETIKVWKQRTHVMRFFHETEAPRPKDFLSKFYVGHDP
Sequence of UniProt Q9BUB5 (Q9BUB5 whole entry, looked up): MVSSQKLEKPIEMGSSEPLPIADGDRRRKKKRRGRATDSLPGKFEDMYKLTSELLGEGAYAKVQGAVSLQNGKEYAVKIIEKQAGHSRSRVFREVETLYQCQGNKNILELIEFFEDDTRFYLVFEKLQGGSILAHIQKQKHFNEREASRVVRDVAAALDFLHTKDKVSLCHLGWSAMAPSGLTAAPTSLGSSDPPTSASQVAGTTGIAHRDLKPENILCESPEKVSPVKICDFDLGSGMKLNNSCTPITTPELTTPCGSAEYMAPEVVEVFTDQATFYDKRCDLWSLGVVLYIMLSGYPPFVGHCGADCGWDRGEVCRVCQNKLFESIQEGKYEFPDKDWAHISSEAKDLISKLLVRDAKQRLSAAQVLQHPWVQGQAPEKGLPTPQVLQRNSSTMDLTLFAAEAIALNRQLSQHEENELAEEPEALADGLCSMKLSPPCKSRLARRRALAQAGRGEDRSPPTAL
Sequence of UniProt P49116 (P49116 whole entry, looked up): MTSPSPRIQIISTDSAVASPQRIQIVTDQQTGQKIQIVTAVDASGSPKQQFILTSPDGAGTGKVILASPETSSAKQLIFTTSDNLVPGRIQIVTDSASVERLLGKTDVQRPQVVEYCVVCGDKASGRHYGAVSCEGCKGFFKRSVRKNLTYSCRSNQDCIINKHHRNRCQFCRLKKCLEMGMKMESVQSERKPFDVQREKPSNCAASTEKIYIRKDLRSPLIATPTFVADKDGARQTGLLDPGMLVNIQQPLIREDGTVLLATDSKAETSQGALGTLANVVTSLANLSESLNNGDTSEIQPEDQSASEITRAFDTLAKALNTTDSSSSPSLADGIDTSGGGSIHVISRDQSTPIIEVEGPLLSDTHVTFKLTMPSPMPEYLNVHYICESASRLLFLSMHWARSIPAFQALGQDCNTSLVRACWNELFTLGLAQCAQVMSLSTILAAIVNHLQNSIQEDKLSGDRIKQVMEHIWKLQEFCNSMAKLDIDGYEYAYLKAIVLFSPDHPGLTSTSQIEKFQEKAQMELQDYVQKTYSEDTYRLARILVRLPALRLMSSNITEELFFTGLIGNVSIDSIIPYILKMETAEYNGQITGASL
Sequence of UniProt Q9HCE1 (Q9HCE1 whole entry, looked up): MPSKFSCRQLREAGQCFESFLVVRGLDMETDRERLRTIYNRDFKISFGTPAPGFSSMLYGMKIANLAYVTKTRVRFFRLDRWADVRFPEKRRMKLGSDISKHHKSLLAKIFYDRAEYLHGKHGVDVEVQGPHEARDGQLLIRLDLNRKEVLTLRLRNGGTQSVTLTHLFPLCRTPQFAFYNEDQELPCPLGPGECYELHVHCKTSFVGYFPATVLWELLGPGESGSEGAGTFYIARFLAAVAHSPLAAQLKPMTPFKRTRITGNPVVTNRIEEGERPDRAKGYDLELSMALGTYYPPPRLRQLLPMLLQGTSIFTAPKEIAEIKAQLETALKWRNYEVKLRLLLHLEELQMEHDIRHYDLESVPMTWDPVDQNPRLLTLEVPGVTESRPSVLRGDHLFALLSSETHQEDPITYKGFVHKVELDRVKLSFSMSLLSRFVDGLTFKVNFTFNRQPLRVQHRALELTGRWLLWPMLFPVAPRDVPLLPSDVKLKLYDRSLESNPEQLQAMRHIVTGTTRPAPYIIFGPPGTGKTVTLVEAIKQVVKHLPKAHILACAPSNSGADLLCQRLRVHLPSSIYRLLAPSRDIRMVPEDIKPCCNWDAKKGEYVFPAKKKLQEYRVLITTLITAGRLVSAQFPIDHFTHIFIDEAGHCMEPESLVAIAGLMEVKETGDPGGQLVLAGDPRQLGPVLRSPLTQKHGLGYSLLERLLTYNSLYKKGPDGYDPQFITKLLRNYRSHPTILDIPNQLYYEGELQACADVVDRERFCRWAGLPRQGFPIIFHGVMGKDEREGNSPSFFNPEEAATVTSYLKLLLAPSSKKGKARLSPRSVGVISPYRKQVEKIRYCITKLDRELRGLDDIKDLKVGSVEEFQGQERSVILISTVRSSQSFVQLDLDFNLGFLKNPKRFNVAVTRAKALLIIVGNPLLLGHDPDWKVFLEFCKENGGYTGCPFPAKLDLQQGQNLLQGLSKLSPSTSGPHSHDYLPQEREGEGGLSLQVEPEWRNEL
Sequence of UniProt Q6VY07 (Q6VY07 whole entry, looked up): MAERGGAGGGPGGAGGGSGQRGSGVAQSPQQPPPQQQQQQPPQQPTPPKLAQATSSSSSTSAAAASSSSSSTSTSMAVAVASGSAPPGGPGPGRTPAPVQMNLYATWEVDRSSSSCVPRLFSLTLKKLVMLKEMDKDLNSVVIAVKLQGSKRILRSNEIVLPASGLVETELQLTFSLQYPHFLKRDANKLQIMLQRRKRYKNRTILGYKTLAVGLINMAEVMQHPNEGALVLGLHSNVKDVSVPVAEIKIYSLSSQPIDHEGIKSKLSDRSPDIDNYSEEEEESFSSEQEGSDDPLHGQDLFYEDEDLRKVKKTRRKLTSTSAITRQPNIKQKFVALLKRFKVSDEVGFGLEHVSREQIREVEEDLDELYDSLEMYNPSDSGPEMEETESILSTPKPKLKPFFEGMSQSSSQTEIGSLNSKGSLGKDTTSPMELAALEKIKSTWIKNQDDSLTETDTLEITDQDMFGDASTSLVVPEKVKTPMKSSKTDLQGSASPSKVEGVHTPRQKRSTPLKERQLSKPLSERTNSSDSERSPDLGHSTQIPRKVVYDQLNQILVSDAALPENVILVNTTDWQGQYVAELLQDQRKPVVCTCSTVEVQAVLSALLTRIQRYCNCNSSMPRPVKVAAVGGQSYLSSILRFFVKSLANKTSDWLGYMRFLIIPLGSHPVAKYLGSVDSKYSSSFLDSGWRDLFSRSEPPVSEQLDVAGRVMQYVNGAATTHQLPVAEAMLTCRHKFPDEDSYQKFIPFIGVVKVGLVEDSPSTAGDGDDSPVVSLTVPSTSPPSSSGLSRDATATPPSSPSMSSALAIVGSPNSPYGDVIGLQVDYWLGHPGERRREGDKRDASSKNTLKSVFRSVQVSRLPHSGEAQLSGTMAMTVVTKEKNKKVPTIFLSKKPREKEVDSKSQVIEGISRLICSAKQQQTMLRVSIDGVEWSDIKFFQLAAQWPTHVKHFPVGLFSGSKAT
Sequence of UniProt Q13469 (Q13469 whole entry, looked up): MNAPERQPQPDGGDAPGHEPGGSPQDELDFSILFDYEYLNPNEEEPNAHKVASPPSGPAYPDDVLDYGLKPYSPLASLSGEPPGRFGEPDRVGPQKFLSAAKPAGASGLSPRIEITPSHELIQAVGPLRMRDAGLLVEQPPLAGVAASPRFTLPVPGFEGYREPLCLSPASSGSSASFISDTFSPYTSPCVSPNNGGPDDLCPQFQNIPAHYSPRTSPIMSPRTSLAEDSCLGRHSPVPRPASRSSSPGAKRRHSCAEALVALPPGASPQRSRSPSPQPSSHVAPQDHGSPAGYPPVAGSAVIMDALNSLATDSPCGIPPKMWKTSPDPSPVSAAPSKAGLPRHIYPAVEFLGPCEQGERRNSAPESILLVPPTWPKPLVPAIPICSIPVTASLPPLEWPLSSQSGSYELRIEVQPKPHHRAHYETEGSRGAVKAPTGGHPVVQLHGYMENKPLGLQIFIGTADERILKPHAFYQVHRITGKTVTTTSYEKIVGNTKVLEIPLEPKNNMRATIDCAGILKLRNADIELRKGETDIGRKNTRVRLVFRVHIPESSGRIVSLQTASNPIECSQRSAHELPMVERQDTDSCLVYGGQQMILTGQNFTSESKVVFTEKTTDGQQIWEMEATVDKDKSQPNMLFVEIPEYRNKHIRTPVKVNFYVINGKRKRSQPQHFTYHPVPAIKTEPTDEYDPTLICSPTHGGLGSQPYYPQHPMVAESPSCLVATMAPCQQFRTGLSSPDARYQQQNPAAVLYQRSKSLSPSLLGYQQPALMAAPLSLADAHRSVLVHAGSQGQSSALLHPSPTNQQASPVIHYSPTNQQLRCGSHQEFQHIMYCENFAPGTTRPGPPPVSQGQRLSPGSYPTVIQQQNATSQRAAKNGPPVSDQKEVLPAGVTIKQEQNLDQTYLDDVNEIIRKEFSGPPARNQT
Sequence of UniProt P15559 (P15559 whole entry, looked up): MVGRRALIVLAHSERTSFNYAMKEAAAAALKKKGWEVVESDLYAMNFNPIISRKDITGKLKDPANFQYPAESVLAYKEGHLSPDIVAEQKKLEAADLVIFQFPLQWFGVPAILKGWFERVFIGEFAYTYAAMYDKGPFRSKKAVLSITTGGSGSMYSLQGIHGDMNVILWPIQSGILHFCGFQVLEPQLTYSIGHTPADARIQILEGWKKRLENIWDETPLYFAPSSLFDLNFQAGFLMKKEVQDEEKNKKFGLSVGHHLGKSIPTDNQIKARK
Sequence of UniProt Q9HAN9 (Q9HAN9 whole entry, looked up): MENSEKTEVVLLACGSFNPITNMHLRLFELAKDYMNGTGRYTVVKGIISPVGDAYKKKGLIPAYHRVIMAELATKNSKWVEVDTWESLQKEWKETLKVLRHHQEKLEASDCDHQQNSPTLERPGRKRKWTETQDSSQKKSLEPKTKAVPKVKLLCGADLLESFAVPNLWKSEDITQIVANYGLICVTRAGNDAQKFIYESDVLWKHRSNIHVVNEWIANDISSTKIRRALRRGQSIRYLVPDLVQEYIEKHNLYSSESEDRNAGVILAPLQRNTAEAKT
Sequence of UniProt P15531 (P15531 whole entry, looked up): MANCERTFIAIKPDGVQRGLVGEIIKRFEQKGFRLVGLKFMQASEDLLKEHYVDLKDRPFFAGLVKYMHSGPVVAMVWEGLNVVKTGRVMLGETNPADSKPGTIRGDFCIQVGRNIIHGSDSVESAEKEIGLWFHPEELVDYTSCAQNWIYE

log2 fold change, inactive:
NFATC2 (UniProt Q13469) 0.006
MRPS18B (UniProt Q9Y676) 0.125
PACS1 (UniProt Q6VY07) 0.008
NUP205 (UniProt Q92621) -0.052
NA, A0A0B4J2A0 -0.066
OSBP (UniProt P22059) -0.017
MKNK1 (UniProt Q9BUB5) 0.088
NMNAT1 (UniProt Q9HAN9) 0.052
MRPS25 (UniProt P82663) 0.125
NME1 isoform 2 (UniProt P15531) 0.011
MRPL47 (UniProt Q9HD33) 0.264
NDUFA12 (UniProt Q9UI09) 0
MOV10 (UniProt Q9HCE1) 0.068
MTHFD1, A0A384N5Y3 0.099
MRPS5 (UniProt P82675) 0.153
NFATC2IP (UniProt Q8NCF5) 0.065
NOL11 (UniProt Q9H8H0) -0.042
NDUFA6 (UniProt P56556) 0.128
OSBPL8 (UniProt Q9BZF1) 0.182
NOSIP (UniProt Q9Y314) 0.085
NR2C2 isoform 2 (UniProt P49116) -0.093
NDUFB8 (UniProt O95169) -0.029
NQO1 (UniProt P15559) 0.025
MSH2 (UniProt P43246) 0

— the supplement of paper PMC10849652
